Test results reported in PubChem BioAssay AID463173 (ICCB-Longwood Screening Facility, Harvard Medical School, 2010).
Among all 52,000 compounds or so, about 4,300 (8.3%) were called active. For the sample, actives were picked, then their nearest neighbours and some compounds at random. A number with no mark means an inactive call. Cut-off read from the data, not from the text of the source: active = survival mostly below about 52% (no sharp cut-off); inactive = mostly above about 56%.

Each compound was assayed on DeltatarO mutant (assay: growth inhibition of S. aureus wild type versus tarO mutant, primary screen, teichoic acid synthesis inhibitors, RN4220, OD600 (AID 463173)). Conditions: OD600, 18 h, stronger effect = lower value, screened at 18.75 µg/mL (by protocol).
`Cc1cccc(-c2nc3c4ccccc4nc(N4CCN(c5cccc(Cl)c5)CC4)n3n2)c1` was tested, and the survival was 71%.
Work on `COc1ccc(C(=O)c2sc3nc(-c4ccc(F)cc4)ccc3c2N)cc1` yielded a survival of 81%.
For `Cc1ccc(N2CCN(C(=O)c3cnn(-c4ccc(F)cc4F)c3C3CCN(C(=O)OC(C)(C)C)CC3)CC2)c(C)c1`, the survival was 91%.
Compound `COc1ccc(NC(=O)c2ccc(-c3nc(CSc4ccccc4)c(C)o3)cc2)cc1OC` has a survival of 84%.
`Cc1cccc(N2CCN(S(=O)(=O)c3c(C)[nH]c(=O)[nH]c3=O)CC2)c1C` was tested, and the survival was 84%.
Compound `Cc1ccc(C2CCN(C(=O)Nc3ccc(Cl)cc3)C2)cc1` (stereo unspecified) has a survival of 81%.
`Cc1oc2ccc(O)c(CN3CCN(C)CC3)c2c1C(=O)Nc1cccc(C(F)(F)F)c1` gave a survival of 81%.
For `COc1cc(OC)c(C2Nc3c(C)cccc3-c3cc(C)nn32)cc1OC` (stereo unspecified), the survival was 184%.
`Cc1ccc(-n2ncc3c(N4CCN(C)CC4)ncnc32)cc1` showed a survival of 81%.
In the case of `CCOc1cc(C2Sc3ccccc3NC3=C2C(=O)c2ccccc23)ccc1O` (stereo unspecified), the survival is reported as 48%.
For `Cc1cc(OCCn2cc(C(=O)c3ccco3)c3ccccc32)ccc1Cl`, the survival was 53%.
With `Fc1ccc(NCc2ccccc2-c2nnc(-c3ccccc3Cl)o2)cc1Cl` the survival was 77%.
In the case of `O=C(CSc1nnc(-c2ccccc2Br)n1-c1ccccc1)c1ccc(F)cc1`, the survival is reported as 17% (active).
With `CC1=C(c2ccc(C)c(C)c2)S(=O)(=O)N(Cc2ccc(C(=O)NCc3cccc(C)c3)cc2)C1=O` the survival was 77%.
Work on `Cc1ccc(C(=O)NCC(c2ccco2)S(=O)(=O)c2cccs2)cc1C` (stereo unspecified) yielded a survival of 102%.
`CCOc1ccc(NC(=O)c2cc3c(s2)-c2ccccc2OC3)cc1` was tested, and the survival was 95%.
Compound `CC(=O)Nc1ccc(S(=O)(=O)NCC2CCC(C(=O)NCc3ccccc3)CC2)cc1` (stereo unspecified) has a survival of 71%.
`CCN1CCN(c2cc3c(cc2F)c(=O)c(S(=O)(=O)c2cc(C)cc(C)c2)cn3CC)CC1` was tested, and the survival was -1% (active).
`Cc1ccc(C)c(N2CCN(C3(c4ccccc4)C(=O)c4ccccc4C3=O)CC2)c1` gave a survival of 98%.
In the case of `CCOC(=O)C1CCN(C(=O)c2nn(-c3ccc(OC)c(Cl)c3)c(=O)c3c2c2ccccc2n3C)CC1`, the survival is reported as 76%.
For `COc1ccc(OC)c(NC(=O)CSC2=Nc3ccccc3C3=NC(CCC(=O)NCc4ccco4)C(=O)N23)c1` (stereo unspecified), the survival was 78%.
With `Cc1cccc(CC(=O)Nc2ccc3nc(N4CCC(C)CC4)cc(C)c3c2)c1` the survival was 4% (active).
For `COc1ccc(C)cc1NC(c1nnc(-c2ccccc2)o1)c1ccc(F)cc1Cl` (stereo unspecified), the survival was -3% (active).
For `COc1cc(NC(=O)Cn2cc(C(=O)c3ccc(F)cc3)c(=O)c3ccc(C)nc32)cc(OC)c1`, the survival was 74%.
With `CC1=NN(c2ccccc2)C(c2ccccc2)C1` (stereo unspecified) the survival was 101%.
In the case of `COc1ccc(NC(=O)Cn2nnc(C(=O)Nc3ccc(F)c(Cl)c3)c2N)cc1OC`, the survival is reported as 37% (active).
`Cc1ccc(Cl)cc1Nc1nn2c(=O)c3ccc(C(=O)NC(C)c4ccccc4)cc3nc2s1` (stereo unspecified) showed a survival of 105%.
`Cc1ccc(-n2ncc3c(N4CCCCCC4)ncnc32)cc1C` showed a survival of 86%.
`O=c1[nH]c(=O)n(C2CCCCC2)c(O)c1C1=Nc2ccccc2SC(c2ccccc2)C1` (stereo unspecified) gave a survival of 93%.
`Oc1cccc(Nc2cc(-c3ccccc3)ncn2)c1` gave a survival of 63%.
Work on `COc1cccc(OC(=O)N2CCOCC2)c1` yielded a survival of 103%.
Work on `Cc1nc(-c2ccc(F)cc2)sc1CCNC(=O)Cc1ccc(F)cc1` yielded a survival of 81%.
For `CCN(CC)c1ncnc2c1cnn2-c1cc(Cl)ccc1C`, the survival was -5% (active).
`CCc1nnc(NC(=O)c2c(O)c3ccccc3[nH]c2=O)s1` was tested, and the survival was 84%.
For `COCCn1c(SCC(=O)c2ccc(OC)cc2)nc2cc(C(=O)NC3CCCC3)ccc2c1=O`, the survival was 94%.
`Cc1cccc(OCC(=O)Nc2ccc(Cl)c(-c3nc4ccccc4[nH]3)c2)c1` was tested, and the survival was 38% (active).
In the case of `COc1ccc(Nc2nc(N)nc(CSc3nc4cc(OC)ccc4s3)n2)cc1`, the survival is reported as 41% (active).
For `O=C(CCCCCn1c(=O)c2sccc2n(CC(=O)Nc2cccc(Cl)c2)c1=O)NCc1ccc2c(c1)OCO2`, the survival was 57%.
With `CCCN1C(=O)C(Cc2nc3ccccc3c(=O)n2-c2ccccc2)c2cc(C)ccc21` (stereo unspecified) the survival was 68%.
With `CCc1ccc(-c2cc(C)no2)cc1S(=O)(=O)Nc1ccc(C)cn1` the survival was 55%.
Work on `CCN(CCCNC(=O)c1cc2cc3ccc(OC)cc3nc2s1)c1ccccc1` yielded a survival of 97%.
In the case of `CCc1ccc(CN(Cc2ccco2)c2cnc(S(C)(=O)=O)nc2C(=O)Nc2ccccc2Cl)cc1`, the survival is reported as 101%.
`Cc1ccc(CNC(=O)c2nc(SCc3ccc(F)cc3)ncc2Cl)cc1` gave a survival of 71%.
Compound `CCSc1nc(-c2ccccc2OC)nc2c1Cc1c(CO)cnc(C)c1O2` has a survival of 80%.
With `O=C(CCS(=O)(=O)c1nc(-c2cccs2)cc(C(F)(F)F)n1)Nc1cc(Br)ccc1O` the survival was 15% (active).
Work on `CCOC(=O)c1[nH]c(C)c(CCC(=O)NCc2cccc(Cl)c2)c1C` yielded a survival of 76%.
`Cc1ccc(-c2cn3c(n2)sc2cc(C(=O)NCc4cccs4)ccc23)cc1` showed a survival of 78%.
Compound `Cc1cccc(NS(=O)(=O)c2nnc(NC(=O)c3cccc(C)c3)s2)c1` has a survival of 61%.
`CCCCOC(=O)c1ccc(NC(=O)c2cc(-c3ccccc3)on2)cc1` gave a survival of 91%.
With `CCN(CC)CCCNC(=O)CSc1c2c(nc3cc(Cl)ccc13)CCCC2` the survival was 109%.
In the case of `Cc1ccc2nc(-c3ccncc3)c(Nc3ccc(C(C)C)cc3)n2c1`, the survival is reported as 75%.
`O=C(Cn1c2ncccc2c(=O)n1-c1ccccc1)NCc1ccccc1Cl` showed a survival of 68%.
With `Cc1cc(N2CCC(C)CC2)nc2ccc(NC(=O)/C=C/c3cccc(Cl)c3)cc12` the survival was 53% (active).
`CCN(CC)c1ccc(C2C(C(=O)Nc3ccccc3C)=C(C)Nc3ncnn32)cc1` (stereo unspecified) gave a survival of 99%.
For `CCOc1ccccc1NC(=O)COc1cccc2c(=O)n(CCOC)ccc12`, the survival was 70%.
In the case of `Cc1ccccc1NC(=O)Cn1nc(-c2ccc(F)cc2)c2cnc3ccccc3c21`, the survival is reported as 25% (active).
In the case of `Cc1ccc(CO)cc1Nc1ncnc2onc(-c3ccc(F)cc3)c12`, the survival is reported as 46% (active).
`CCOc1cc(CNCCSc2nnnn2C)ccc1OCc1ccc(Cl)cc1Cl` was tested, and the survival was -6% (active).
`O=C1CC(c2ccccc2)Sc2nc(-c3ccc(F)cc3)nn21` (stereo unspecified) gave a survival of 81%.
For `CN(C(=O)c1cc(-c2ccccc2O)on1)c1ccccc1`, the survival was 40% (active).
Compound `COc1ccc(N(C(=O)c2snc(C(N)=O)c2N)C(C(=O)NCc2ccc(F)cc2)c2ccc(C)o2)c(OC)c1` (stereo unspecified) has a survival of 67%.
With `CCOC(=O)CCn1nc(C)c2c(C)n(-c3ccccc3)nc2c1=O` the survival was 87%.
In the case of `COc1cccc(CNC(=O)c2nnc(Cc3ccc(Cl)cc3)o2)c1`, the survival is reported as 91%.
With `Cc1cccc(NC(=O)CSc2nnc(N)s2)c1` the survival was 149%.
In the case of `CCCN1C(=O)c2[nH]nc(-c3ccccc3O)c2C1c1ccc(OCc2ccccc2)c(OCC)c1` (stereo unspecified), the survival is reported as 40% (active).
`O=C(COc1ccc(Cl)cc1Cl)Nc1ccc(C(=O)OC2CCCCC2)cc1` showed a survival of 57%.
